Records with an inconclusive call do not appear. A call without a number means that no potency is given here. Values without a mark were called inactive. Activity calls are given as the source filed them. Calls come from the whole dose curve; as a rule, active = well fitted activation curve with a large enough effect in the signal ratio in the repeat runs (not every such curve was filed as active); inconclusive = weak or mixed curves; inactive = flat fitted curve, though single readings scatter; the % refers to the signal ratio.
Assay: qHTS assay to identify small molecule agonists of H2AX (AID 1224845)
Settings: CHO-K1 phospho-H2AX Ser139 HTRF, 3 h; series mostly up to 154 µM; activation (H2AX phosphorylation): at the top concentration
Method in brief: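 Wild-type CHO-K1 cells, plated overnight, exposed 3hr at 37C to 15 concentrations (0.76% DMSO final). Lysed, then HTRF anti-pH2AX (S139) cryptate and anti-H2AX-d2 antibodies, 24 hr room temperature; 665/620 nm emission read.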
Potency is the fitted concentration of half-maximal effect.

Which “activation (H2AX phosphorylation)” value does the source give for `CCOc1ccccc1C(N)=O` here?
The value was -1.3%.

With `C/C=C/c1ccc(OCC)c(O)c1` as the molecule, how does the “activation (H2AX phosphorylation)” value read?
Its value is 1.2%.

With `Nc1nc(=S)c2[nH]cnc2[nH]1` as the molecule, how does the “activation (H2AX phosphorylation)” value read?
Its value is -0.28% [at 70.9 µM].

For `O=c1n(CC2CO2)c(=O)n(CC2CO2)c(=O)n1CC1CO1` (stereo not drawn), which Potency is on record?
The Potency was 112 µM (active).

For `CCc1ccc(C(c2ccc(CC)cc2)C(Cl)Cl)cc1`, which “activation (H2AX phosphorylation)” value is on record?
The value was -0.962%.

For `CCC[C@H](N[C@@H](C)C(=O)N1[C@H](C(=O)O)C[C@@H]2CCCC[C@@H]21)C(=O)OCC`, which Potency is on record?
Its Potency is “inactive”.

With `O=C1Nc2ccccc2C1(c1ccc(O)cc1)c1ccc(O)cc1` as the molecule, how does the Potency read?
The Potency was “inactive”.

Which Potency does the source give for `CC[C@]1(O)C[C@@H]2CN(CCc3c([nH]c4ccccc34)[C@@](C(=O)OC)(c3cc4c(cc3OC)N(C)[C@H]3[C@@](O)(C(=O)OC)[C@H](OC(C)=O)[C@]5(CC)C=CCN6CC[C@]43[C@@H]65)C2)C1` here?
Its Potency is “inactive”.

With `CCCCCCC(O)CCCCCCCCCCC(=O)O` (stereo not drawn) as the molecule, how does the Potency read?
Its Potency is “inactive”.

For `CCN(CC)c1ccc2c(C)cc(=O)oc2c1`, which “activation (H2AX phosphorylation)” value is on record?
The value was 1.72%.

For `NCCO`, which “activation (H2AX phosphorylation)” value is on record?
The value was 0.549%.

For `CC(=O)OCCOCCOCCOC(C)=O`, which Potency is on record?
The Potency was “inactive”.

Which Potency does the source give for `O=C(O)c1cccc(C(=O)O)c1` here?
The Potency was “inactive”.

With `C=C(C)C1CC=C(C)C(OC(C)=O)C1` (stereo not drawn) as the molecule, how does the Potency read?
Its Potency is “inactive”.

With `O=C(Oc1ccccc1)c1ccccc1O` as the molecule, how does the Potency read?
The Potency was “inactive”.

For `CCC(=O)/C=C/C1C(C)=CCCC1(C)C` (stereo not drawn), which Potency is on record?
The Potency was “inactive”.

For `CC(C)(C)NC(=O)[C@@H]1CN(Cc2cccnc2)CCN1C[C@@H](O)C[C@@H](Cc1ccccc1)C(=O)N[C@H]1c2ccccc2C[C@H]1O`, which Potency is on record?
The Potency was “inactive”.

Which “activation (H2AX phosphorylation)” value does the source give for `COC(=O)/C=C/c1ccccc1` here?
Its value is -2.18%.

Which “activation (H2AX phosphorylation)” value does the source give for `CC(C)(C)NCC(O)c1cc(O)cc(O)c1` (stereo not drawn) here?
The value was -0.164% [at 70.9 µM].

For `Cc1ccnc2c1NC(=O)c1cccnc1N2C1CC1`, which Potency is on record?
Its Potency is “inactive”.

Which Potency does the source give for `NC(=Nc1ccccc1)Nc1ccccc1` here?
Its Potency is “inactive”.

Which “activation (H2AX phosphorylation)” value does the source give for `CC(=O)OCC1=C(C(=O)O)N2C(=O)[C@@H](NC(=O)Cc3cccs3)[C@H]2SC1` here?
The value was -2.95% [at 70.9 µM].

Which Potency does the source give for `COC(=O)c1cccc(C(=O)OC)c1` here?
The Potency was “inactive”.

With `Cc1cccc(O)c1C` as the molecule, how does the Potency read?
The Potency was “inactive”.

For `CC(=O)Nc1ccc(C(=O)CCl)cc1`, which “activation (H2AX phosphorylation)” value is on record?
The value was 0.545%.

With `OCCN1CCNCC1` as the molecule, how does the Potency read?
The Potency was “inactive”.

For `[Cl][In]([Cl])[Cl]`, which Potency is on record?
Its Potency is “inactive”.

For `O`, which Potency is on record?
Its Potency is “inactive”.

With `C=C(C)C(=O)O` as the molecule, how does the Potency read?
The Potency was “inactive”.

Which Potency does the source give for `O=C(Cl)c1cccc(C(=O)Cl)c1` here?
Its Potency is “inactive”.

For `CC(=O)C1=C(C)[C@@H]2C[C@@]3(C1)[C@H](C)CC[C@H]3C2(C)C`, which “activation (H2AX phosphorylation)” value is on record?
The value was -1.08%.

For `C#CC(C)(CC)OC(=O)c1ccccc1C(=O)O` (stereo not drawn), which “activation (H2AX phosphorylation)” value is on record?
The value was 0.0171% [at 70.9 µM].

Which “activation (H2AX phosphorylation)” value does the source give for `CCCCOCCOC(=O)c1ccccc1C(=O)OCCOCCCC` here?
Its value is -1.53%.

Which “activation (H2AX phosphorylation)” value does the source give for `O=C(O)CP(=O)(O)O` here?
Its value is -0.953% [at 70.9 µM].

Which “activation (H2AX phosphorylation)” value does the source give for `c1ccc2cc3c(ccc4ccccc43)cc2c1` here?
Its value is -1.98%.

With `O=C(O)c1cn(-c2ccc(F)cc2)c2cc(N3CCNCC3)c(F)cc2c1=O` as the molecule, how does the Potency read?
The Potency was “inactive”.

For `CC(=O)O[C@]1(C(C)=O)CC[C@H]2[C@@H]3C[C@H](C)C4=CC(=O)CC[C@]4(C)[C@H]3CC[C@@]21C`, which Potency is on record?
The Potency was “inactive”.

For `CCCN[C@H]1CCc2nc(N)sc2C1`, which Potency is on record?
Its Potency is “inactive”.
